Results on 8 compounds are retold here after PMC5540273 (PLoS ONE, 2017).

Where “and” joins values, the source holds several entries; their conditions need not be identical. Identical values can stand only once. Like-named read-outs stand apart in the source and are kept apart here.

For assay [1], the system named is INSRR. Conditions: concentration: 1 μM, replicates: in singlicate, n = 1.
Assay [2] concerns INSR. Conditions: concentration: 1 μM, replicates: in singlicate, n = 1.
The test system of assay [3] is IRAK1. Conditions: concentration: 1 μM, replicates: in singlicate, n = 1.
Assay [4] relates to IRAK3. Conditions: concentration: 1 μM, replicates: in singlicate; n = 1.
Assay [5] concerns IRAK4. The conditions noted are these: concentration: 1 μM, replicates: in singlicate, n = 1.
In assay [6] the test system is ITK. The conditions noted are these: concentration: 1 μM, replicates: in singlicate, n = 1.
In assay [7] the test system is JAK1(JH1domain-catalytic). The conditions noted are these: concentration: 1 μM, replicates: in singlicate, n = 1.
In assay [8] the test system is JAK1(JH2domain-pseudokinase). Conditions: concentration: 1 μM, replicates: in singlicate, n = 1.
Assay [9] concerns JAK2(JH1domain-catalytic). The conditions noted are these: concentration: 1 μM, replicates: in singlicate, n = 1.
The subject of assay [10] is JAK3(JH1domain-catalytic). Conditions: concentration: 1 μM, replicates: in singlicate; n = 1.
The subject of assay [11] is T1, JNK1.
T1 construct: gene MAPK8
Conditions: concentration: 1 μM, replicates: in singlicate, n = 1.

Assay [12] relates to T2, JNK2.
T2 construct: gene MAPK9
Conditions: concentration: 1 μM, replicates: in singlicate, n = 1.

Assay [13] concerns T3, JNK3.
T3 construct: gene MAPK10
The conditions noted are these: concentration: 1 μM, replicates: in singlicate, n = 1.

For assay [14], the system named is KIT-autoinhibited. Conditions: concentration: 1 μM, replicates: in singlicate, n = 1.
The subject of assay [15] is KIT. The conditions noted are these: concentration: 1 μM, replicates: in singlicate, n = 1.
In assay [16] the test system is LATS1. The conditions noted are these: concentration: 1 μM, replicates: in singlicate, n = 1.
Assay [17] has as its system LATS2. Conditions: concentration: 1 μM, replicates: in singlicate, n = 1.
Assay [18] deals with LCK. The conditions noted are these: concentration: 1 μM, replicates: in singlicate, n = 1.
Assay [19] relates to LIMK1. Conditions: concentration: 1 μM, replicates: in singlicate; n = 1.
The test system of assay [20] is LIMK2. The conditions noted are these: concentration: 1 μM, replicates: in singlicate, n = 1.
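Also: KINOMEscan kinase panel screen.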

As to `Nc1nc(-c2ccccn2)c(-c2ccnc3ccccc23)s1` [GW548057], the “%Inh” value in [1] is listed as 0%; in assay [2], 0%; in assay [3], 33%; in assay [4], 0%; in assay [5] it was 0%; in [6] it was 5%. The “%Inh” value in assay [7] is listed as 28%; in [8], 5%; in [9], 22%; in [10], 0%; in [11], 0%; in assay [12], 19%. Further, the “%Inh” value in assay [13] amounted to 1%; in assay [14], 3%; in assay [15], 11%; in assay [16] it was 0%; in assay [17] it was 23%; in assay [18] it was 10%. Further, the “%Inh” value in assay [19] was determined as 0%; in [20], 9%.
Regarding `Nc1nc(-c2cccnc2)c(-c2ccnc3ccccc23)s1` [GW684083], the “%Inh” value in [1] worked out at 0%; in assay [2], 2%; in [3] it was 42%; in assay [4], 16%; in assay [5] it was 1%; in [6] it was 15%. For the same compound, the “%Inh” value came to 6% in assay [7]; 0% in [8]; 0% in assay [9]; 0% in assay [10]; 23% in [11]; 29% in [12]. Moreover, the “%Inh” value in assay [13] amounted to 11%; in assay [14], 0%; in [15] it was 23%; in assay [16], 0%; in [17], 26%; in [18], 17%. The “%Inh” value in assay [19] and in assay [20] was 0% throughout.
As for `Clc1cc(Nc2ncnc3cc[nH]c23)ccc1OCc1ccccn1`, the “%Inh” value in assay [1] is listed as 0%; in assay [2] it was 3%; in assay [3], 6%; in assay [4] it was 19%; in [5] it was 2%; in assay [6] it was 0%. For the same compound, the “%Inh” value in assay [7] worked out at 3%; in assay [8], 35%; in assay [9] it was 16%; in assay [10], 0%; in assay [11], 31%; in assay [12] it was 40%. In addition, the “%Inh” value worked out at 53% in assay [13]; 11% in assay [14]; 38% in [15]; 14% in assay [16]; 29% in assay [17]; 7% in assay [18]. Further, the “%Inh” value in assay [19] and in [20] was 0% in each case.
As to `COc1ccc(-c2nc3n(c2-c2ccncc2)CCC3)cc1` [SKF-104493], the “%Inh” value was 1% and 0% in assay [1] (1 µM); 5% and 0% in [2] (1 µM); 12% and 0% in assay [3] (1 µM); 0% in assay [4]; 0% and 2% in assay [5] (1 µM); 0% and 1% in assay [6] (1 µM). For the same compound, the “%Inh” value was 0% and 9% in assay [7] (1 µM); 43% and 41% in [8] (1 µM); 11% and 0% in assay [9] (1 µM); 0% in assay [10]; 46% and 22% in [11] (1 µM); 37% and 50% in assay [12] (1 µM). Also, the “%Inh” value is 47% and 65% in assay [13] (1 µM); 0% and 19% in [14] (1 µM); 0% and 25% in assay [15] (1 µM); 0% and 19% in [16] (1 µM); 16% and 12% in [17] (1 µM); 26% and 23% in assay [18] (1 µM). For the same compound, the “%Inh” value in assay [19] was 0%; in assay [20] (1 µM), 0% and 3%.
For the compound `Cl.Cn1ccc(-c2cccc(Nc3ccnc4cc(-c5nccs5)ccc34)c2)n1` [GW525701], the “%Inh” value in [1] came to 0%; in [2] it was 0%; in [3] it was 41%; in [4], 0%; in assay [5], 15%; in assay [6], 7%. Also, the “%Inh” value in [7] is 18%; in [8], 0%; in [9] it was 0%; in assay [10], 0%; in assay [11], 12%; in assay [12], 13%. The “%Inh” value in assay [13] stood at 2%; in [14] it was 0%; in assay [15], 33%; in assay [16], 0%; in assay [17], 0%; in assay [18], 3%. The “%Inh” value in [19] and in assay [20] was 0% throughout.
For the compound `Nc1n[nH]c2nnc(-c3ccccc3)cc12` [SB-517389], the “%Inh” value worked out at 0% in assay [1]; 0% in assay [2]; 22% in [3]; 0% in [4]; 25% in assay [5]; 13% in assay [6]. Further, the “%Inh” value in assay [7] is on record as 13%; in assay [8], 8%; in assay [9] it was 42%; in [10], 0%; in [11] it was 27%; in assay [12], 5%. Also, the “%Inh” value was determined as 0% in assay [13]; 0% in [14]; 1% in assay [15]; 0% in assay [16]; 0% in [17]; 0% in assay [18]. The “%Inh” value is recorded as 19% in assay [19] and 3% in [20].
With `O=C(NCCCN1CCCC1=O)c1cnc(NCc2cc(Cl)ccc2Cl)nc1NC1CCNCC1`, the “%Inh” value in assay [1] worked out at 13%; in assay [2], 0%; in assay [3], 37%; in assay [4], 0%; in assay [5] it was 2%; in assay [6], 0%. Further, the “%Inh” value in assay [7] stood at 1%; in assay [8] it was 4%; in assay [9], 33%; in assay [10], 0%; in assay [11], 0%; in [12] it was 0%. In addition, the “%Inh” value in assay [13] is recorded as 0%; in assay [14], 0%; in assay [15], 0%; in assay [16], 0%; in [17], 29%; in assay [18], 15%. Also, the “%Inh” value in assay [19] and in [20] was 0% each time.
Consider `Cl.Cl.c1ccc(-c2cc3ccncc3cc2OC2CCNCC2)cc1` [GSK1122999], for which the “%Inh” value stood at 0% in assay [1]; 0% in [2]; 56% in [3]; 24% in [4]; 1% in assay [5]; 11% in [6]. Moreover, the “%Inh” value in assay [7] was found to be 22%; in assay [8], 0%; in assay [9] it was 8%; in assay [10], 0%; in assay [11] it was 14%; in [12] it was 15%. The “%Inh” value in assay [13] was determined as 0%; in assay [14] it was 0%; in assay [15], 18%; in assay [16] it was 33%; in assay [17], 50%; in [18], 38%. Further, the “%Inh” value in assay [19] was 18%; in assay [20], 34%.
